From PubChem BioAssay
Several values for one entry are separate records, joined by “and”; a condition that tells them apart may be missing. Equal entries are not always repeated. Results filed as inconclusive are left out. Activity calls are given as the source filed them.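 How the source made its calls, unless noted: active means mean z-score across replicates of 1.96 or higher in either the MELAS or the Rieske mutant cell line; inactive means the rest.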

Legend:
[1] = EMT-state selective cytotoxicity in co-culture – imaging, PC-3E GFP, TEM4-18 mCherry, primary screen (AID 1345086;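 active means compounds killing one labelled cell type while sparing the other, by normalised counts and ratio limits, not self-fluorescent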;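 on all read-outs here: cells exposed to compound for 72 h before imaging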;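 on red/green cell ratio (normalised): normalised mesenchymal count divided by normalised epithelial count so high means epithelial killing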); conditions: PC-3E GFP / TEM4-18 mCherry co-culture, imaging cell counts, at 1 µM; for red/green cell ratio (normalised): actives lie on both sides, counts scaled to control wells, 1 = unselective
[2] = tested on: Aerobactin synthetase IucA (Klebsiella pneumoniae); assay: inhibition of K. pneumoniae IucA enzyme – biochemical, Tocris library, absorbance (AID 1345561; call rule not given here;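 further: 100% = enzyme without compound and 0% = no enzyme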); conditions: purified IucA enzyme assay, absorbance (OD) read-out; stronger effect = lower value;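 tested at 8 µM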
[3] = chitosan synthesis blockers in C. neoformans – flow cytometry, Cibacron Brilliant Red staining (AID 1347148; call rule not given here;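 further: compound exposure lasted three days at 37 degrees C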); conditions: Cryptococcus neoformans chitosan, stronger effect = lower value; at 10 µM unless noted
[4] = blockers of cellular phospholipid synthesis – cell-based, LOPAC library, screen 4, primary screen (AID 1347384; call rule not given here); conditions: animal cells, phospholipid biosynthesis inhibition screen; at 10 µM
[5] = MELAS cybrid and Rieske KO viability enhancers – cell-based, MELAS cybrids, Rieske KO mouse fibroblasts, CellTiter-Glo, primary screen (AID 1508586); conditions: low glucose;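 further: z relative to plate mean and SD of compound and empty wells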
[6] = viability loss in pontine glioma line – cell-based, SU-DIPG-XVII, MIPE5.0, CellTiter-Glo, qHTS, dose response (AID 1347060; cut-off not given, nearly all actives have AC50 up to about 26 µM;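 on AC50: cells exposed to compound for 48 hours before viability readout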); conditions: CellTiter-Glo ATP luminescence
[7] = viability loss in pontine glioma line – cell-based, SU-DIPG-XIII, MIPE4.0, CellTiter-Glo, qHTS, dose response (AID 1347061; cut-off not given, nearly all actives have AC50 up to about 37 µM;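 further: cells exposed to compound for 48 hours before readout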); conditions: CellTiter-Glo ATP luminescence
[8] = viability loss in pontine glioma line – cell-based, JHH-DIPG-1, MIPE4.0, CellTiter-Glo, qHTS, dose response (AID 1347062; cut-off not given, nearly all actives have AC50 up to about 27 µM;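 on AC50: cells exposed to compound for two days before readout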); conditions: JHH-DIPG-1 viability, CellTiter-Glo ATP luminescence
[9] = viability loss in pontine glioma line – cell-based, SU-DIPG-IV, MIPE4.0, CellTiter-Glo, qHTS, dose response (AID 1347063; cut-off not given, nearly all actives have AC50 up to about 30 µM;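 further: compound exposure lasted 48 hours before the viability readout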); conditions: CellTiter-Glo ATP luminescence
[10] = viability loss in pontine glioma line – cell-based, SU-DIPG-XIII, MIPE5.0, CellTiter-Glo, qHTS, dose response (AID 1347064; cut-off not given, nearly all actives have AC50 up to about 23 µM;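 on AC50: cells exposed to compound for 48 hours before the viability read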); conditions: CellTiter-Glo ATP luminescence
[11] = viability loss in pontine glioma line – cell-based, SU-DIPG-XXV, MIPE5.0, CellTiter-Glo, qHTS, dose response (AID 1347065; cut-off not given, nearly all actives have AC50 up to about 26 µM;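 further: cells exposed to compound for 48 hours before ATP readout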); conditions: CellTiter-Glo ATP luminescence
[12] = growth inhibition of DIPG cells – cell-based, MIPE4.0 library, CellTiter-Glo luminescence, qHTS (AID 1347066; cut-off not given, nearly all actives have AC50 up to about 30 µM;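 further: cells exposed to compound for 48 hours before readout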); conditions: SU-DIPG-VI viability, CellTiter-Glo ATP luminescence
[13] = JHH-DIPG-1 glioma cell viability, MIPE5.0 library, CellTiter-Glo luminescence, qHTS (AID 1347067; cut-off not given, nearly all actives have AC50 up to about 26 µM;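 further: cells exposed to compound for 48 hours before readout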); conditions: JHH-DIPG-1 glioma viability, CellTiter-Glo ATP luminescence
[14] = growth inhibition of DIPG cells – cell-based, MIPE5.0 library, qHTS (AID 1347068; cut-off not given, nearly all actives have IC50 up to about 30 µM;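 on IC50: cells exposed to compound for 48 hours before viability readout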); conditions: SU-DIPG-XXV viability
[15] = viability loss with induced miR-34 in A549 – imaging, A549 dox-inducible miR-34, nuclei and caspase counts, primary screen (AID 1347080;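 active means compounds whose cell count with miR-34 switched on is under 0.7 times the count with it off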); conditions: A549 miR-34 inducible, Hoechst nuclei count, 48 h
[16] = measured here: epithelial PC-3E GFP cell survival
[17] = measured here: mesenchymal TEM4-18 mCherry cell survival
[18] = MELAS cybrid survival, CellTiter-Glo 48 h, stronger effect = higher value
[19] = Rieske KO mouse fibroblast survival, CellTiter-Glo 72 h
[20] = stronger effect = lower value, cell number ratio, induced over uninduced
[21] = measured here: relative caspase fold change +Dox/-Dox
[22] = measured here: total cells with miR-34 induction, stronger effect = lower value
[23] = measured here: total cells without miR-34 induction

In the case of CCCOc1ccccc1-c1nc2n[nH]nc2c(=O)[nH]1, the red/green cell ratio (normalised) [1] is reported as 0.95 (inactive), the normalised cell number [1, 16] is reported as 1.02 and the normalised cell number [1, 17] is reported as 0.97. For the same compound, the remaining activity [2] was 122% (inactive), the fold fluorescence [3] was 6.79 [at 184.3 µM] (inactive) and the outcome [4] was “inactive”. The z-score [5, 18] was 0.137 (inactive) and -0.665 (inactive) and the z-score [5, 19] was -0.13 and -0.629.

With CN(C)c1ccc2nc3ccc(=[N+](C)C)cc-3sc2c1 the red/green cell ratio (normalised) [1] was 0.68 (inactive), the normalised cell number [1, 16] was 0.15 and the normalised cell number [1, 17] was 0.1. The AC50 [6] was 5.9 µM (active), the AC50 [7] was 4.69 µM (active) and the AC50 [8] was 2.96 µM (active). The AC50 [9] was 5.9 µM (active), the AC50 [10] was 2.63 µM (active) and the AC50 [11] was 5.9 µM (active). The AC50 [12] was 2.35 µM (active), the AC50 [13] was 10.5 µM (active) and the IC50 [14] was 9.34 µM (active). For the same compound, the fold change [15, 20] was 0.946 (inactive), the fold change [15, 21] was 1.47 and the cell count [15, 22] was 3100. For the same compound, the cell count [15, 23] was 3280.

With CCCCCN(C)CCC(O)(P(=O)(O)O)P(=O)(O)O the red/green cell ratio (normalised) [1] was 1.14 (inactive), the normalised cell number [1, 16] was 0.86 and the normalised cell number [1, 17] was 0.98. The outcome [6] was “inactive”, the outcome [7] was “inactive” and the outcome [8] was “inactive”. The outcome [9] was “inactive”, the outcome [10] was “inactive” and the outcome [11] was “inactive”. For the same compound, the outcome [12] was “inactive”, the outcome [13] was “inactive” and the outcome [14] was “inactive”. For the same compound, the outcome [4] was “inactive”.

For CN1CCC[C@@H]1CCO[C@](C)(c1ccccc1)c1ccc(Cl)cc1, the red/green cell ratio (normalised) [1] was 1.23 (inactive), the normalised cell number [1, 16] was 1.06 and the normalised cell number [1, 17] was 1.3. The remaining activity [2] was 109% (inactive), the outcome [7] was “inactive” and the z-score [5, 18] was -0.745 (inactive) and -0.186 (inactive). For the same compound, the z-score [5, 19] was 0.0285 and -0.556.

With O=c1c(-c2ccc(O)cc2)coc2cc(O)cc(O)c12 the red/green cell ratio (normalised) [1] was 0.95 (inactive), the normalised cell number [1, 16] was 0.96 and the normalised cell number [1, 17] was 0.91. The remaining activity [2] was 121% (inactive), the outcome [7] was “inactive” and the outcome [8] was “inactive”. For the same compound, the outcome [9] was “inactive”, the outcome [10] was “inactive” and the outcome [12] was “inactive”. The fold fluorescence [3] was 4.75 [at 185 µM] (inactive), the outcome [4] was “inactive” and the z-score [5, 18] was -0.427 (inactive). The z-score [5, 19] was 0.508.

In the case of CN1C(C(=O)Nc2ccccn2)=C(O)c2sccc2S1(=O)=O, the red/green cell ratio (normalised) [1] is reported as 0.82 (inactive), the normalised cell number [1, 16] is reported as 1.14 and the normalised cell number [1, 17] is reported as 0.93. For the same compound, the outcome [6] was “inactive”, the outcome [7] was “inactive” and the outcome [8] was “inactive”. The outcome [9] was “inactive”, the outcome [10] was “inactive” and the outcome [11] was “inactive”. For the same compound, the outcome [12] was “inactive”, the outcome [13] was “inactive” and the outcome [14] was “inactive”. For the same compound, the z-score [5, 18] was -0.378 (inactive) and 0.116 (inactive) and -0.742 (inactive) and the z-score [5, 19] was 0.123 and -0.0171 and -1.25.

With COC(=O)[C@H]1[C@H]2C[C@@H]3c4[nH]c5cc(OC)ccc5c4CCN3C[C@H]2C[C@@H](OC(=O)c2cc(OC)c(OC)c(OC)c2)[C@@H]1OC the red/green cell ratio (normalised) [1] was 1.08 (inactive) and 1.2 (inactive), the normalised cell number [1, 16] was 0.87 and 1.06 and the normalised cell number [1, 17] was 0.94 and 1.27. The remaining activity [2] was 124% (inactive), the outcome [4] was “inactive” and the z-score [5, 18] was 0.355 (inactive). It also gave a z-score [5, 19] of 1.28.

For CSc1ccc2c(c1)C(N1CCN(C)CC1)Cc1ccccc1S2 (configuration not stated), the red/green cell ratio (normalised) [1] was 1.1 (inactive), the normalised cell number [1, 16] was 0.72 and the normalised cell number [1, 17] was 0.79. The remaining activity [2] was 107% (inactive), the outcome [4] was “inactive” and the z-score [5, 18] was -0.294 (inactive) and -0.887 (inactive). For the same compound, the z-score [5, 19] was 0.279 and -1.2.

In the case of O=C(c1ccc(F)cc1)C1CCN(CCn2c(=O)[nH]c3ccccc3c2=O)CC1, the red/green cell ratio (normalised) [1] is reported as 0.88 (inactive), the normalised cell number [1, 16] is reported as 0.99 and the normalised cell number [1, 17] is reported as 0.88. For the same compound, the remaining activity [2] was 124% (inactive), the outcome [7] was “inactive” and the outcome [8] was “inactive”. The outcome [9] was “inactive”, the outcome [12] was “inactive” and the outcome [4] was “inactive”. For the same compound, the z-score [5, 18] was -0.256 (inactive) and 0.859 (inactive) and 1.46 (inactive) and the z-score [5, 19] was 0.928 and -0.102 and 0.875.

For Cc1cnc(C(=O)O)c[n+]1[O-], the red/green cell ratio (normalised) [1] was 0.76 (inactive), the normalised cell number [1, 16] was 1.32 and the normalised cell number [1, 17] was 1. For the same compound, the outcome [6] was “inactive”, the outcome [7] was “inactive” and the outcome [8] was “inactive”. For the same compound, the outcome [9] was “inactive”, the outcome [10] was “inactive” and the outcome [11] was “inactive”. For the same compound, the outcome [12] was “inactive”, the outcome [13] was “inactive” and the outcome [14] was “inactive”. For the same compound, the fold change [15, 20] was 0.836 (inactive) and 0.829 (inactive), the fold change [15, 21] was 0.776 and 1.63 and the cell count [15, 22] was 6980 and 9220. The cell count [15, 23] was 8340 and 11100, the z-score [5, 18] was 0.0931 (inactive) and 0.196 (inactive) and -0.0621 (inactive) and the z-score [5, 19] was -1.45 and -0.0767 and -0.000299.

With CCN(CC)CCOCCOC(=O)C1(c2ccccc2)CCCC1 the red/green cell ratio (normalised) [1] was 1.27 (inactive), the normalised cell number [1, 16] was 1 and the normalised cell number [1, 17] was 1.28. For the same compound, the remaining activity [2] was 92.5% (inactive), the outcome [4] was “inactive” and the z-score [5, 18] was 0.546 (inactive). For the same compound, the z-score [5, 19] was 0.186.

In the case of NC(CO)C(=O)NNCc1ccc(O)c(O)c1O (configuration not stated), the red/green cell ratio (normalised) [1] is reported as 1.1 (inactive), the normalised cell number [1, 16] is reported as 1.12 and the normalised cell number [1, 17] is reported as 1.23. The outcome [6] was “inactive”, the outcome [7] was “inactive” and the outcome [8] was “inactive”. For the same compound, the outcome [9] was “inactive”, the outcome [10] was “inactive” and the outcome [11] was “inactive”. For the same compound, the outcome [12] was “inactive”, the outcome [13] was “inactive” and the outcome [14] was “inactive”. For the same compound, the outcome [4] was “inactive”, the z-score [5, 18] was -0.395 (inactive) and 0.597 (inactive) and -0.0244 (inactive) and the z-score [5, 19] was 0.352 and -0.231 and -1.37.

With CN1CCN2c3ccccc3Cc3ccccc3C2C1 (configuration not stated) the red/green cell ratio (normalised) [1] was 1.03 (inactive), the normalised cell number [1, 16] was 1.24 and the normalised cell number [1, 17] was 1.28. For the same compound, the remaining activity [2] was 115% (inactive), the outcome [7] was “inactive” and the outcome [8] was “inactive”. The outcome [9] was “inactive”, the outcome [12] was “inactive” and the outcome [4] was “inactive”. For the same compound, the z-score [5, 18] was -0.437 (inactive) and -0.163 (inactive) and -1.32 (inactive) and the z-score [5, 19] was 0.688 and 0.138 and 0.514.

For CCCCNc1c(C(=O)OCC)c(C)nc2c1cnn2CC, the red/green cell ratio (normalised) [1] was 1.16 (inactive), the normalised cell number [1, 16] was 0.85 and the normalised cell number [1, 17] was 0.98. For the same compound, the remaining activity [2] was 94.8% (inactive), the fold change [15, 20] was 1.09 (inactive) and 0.956 (inactive) and 0.928 (inactive) and the fold change [15, 21] was 1.73 and 0.694 and 0.876. The cell count [15, 22] was 9150 and 8740 and 7780, the cell count [15, 23] was 8430 and 9140 and 8370 and the z-score [5, 18] was 2.27 (active). The z-score [5, 19] was 1.7.
